Measurements taken from paper PMC4336329 (PLoS ONE, 2015).
The campaign covered roughly 310,000 compounds. About 2,200 (0.71%) showed an effect of 50% or more. The effect is printed as a negative number. What follows is part of a selection rich in strong results, with near analogues and random picks from the rest.

These compounds were tested against human ether-à-go-go-related gene (hERG) potassium channel (human, UniProt Q12809) (assay: primary screen, population patch clamp on CHO cells stably expressing hERG; higher = less effect of the substance).
human ether-à-go-go-related gene (hERG) potassium channel, sequence (Q12809 whole entry, looked up): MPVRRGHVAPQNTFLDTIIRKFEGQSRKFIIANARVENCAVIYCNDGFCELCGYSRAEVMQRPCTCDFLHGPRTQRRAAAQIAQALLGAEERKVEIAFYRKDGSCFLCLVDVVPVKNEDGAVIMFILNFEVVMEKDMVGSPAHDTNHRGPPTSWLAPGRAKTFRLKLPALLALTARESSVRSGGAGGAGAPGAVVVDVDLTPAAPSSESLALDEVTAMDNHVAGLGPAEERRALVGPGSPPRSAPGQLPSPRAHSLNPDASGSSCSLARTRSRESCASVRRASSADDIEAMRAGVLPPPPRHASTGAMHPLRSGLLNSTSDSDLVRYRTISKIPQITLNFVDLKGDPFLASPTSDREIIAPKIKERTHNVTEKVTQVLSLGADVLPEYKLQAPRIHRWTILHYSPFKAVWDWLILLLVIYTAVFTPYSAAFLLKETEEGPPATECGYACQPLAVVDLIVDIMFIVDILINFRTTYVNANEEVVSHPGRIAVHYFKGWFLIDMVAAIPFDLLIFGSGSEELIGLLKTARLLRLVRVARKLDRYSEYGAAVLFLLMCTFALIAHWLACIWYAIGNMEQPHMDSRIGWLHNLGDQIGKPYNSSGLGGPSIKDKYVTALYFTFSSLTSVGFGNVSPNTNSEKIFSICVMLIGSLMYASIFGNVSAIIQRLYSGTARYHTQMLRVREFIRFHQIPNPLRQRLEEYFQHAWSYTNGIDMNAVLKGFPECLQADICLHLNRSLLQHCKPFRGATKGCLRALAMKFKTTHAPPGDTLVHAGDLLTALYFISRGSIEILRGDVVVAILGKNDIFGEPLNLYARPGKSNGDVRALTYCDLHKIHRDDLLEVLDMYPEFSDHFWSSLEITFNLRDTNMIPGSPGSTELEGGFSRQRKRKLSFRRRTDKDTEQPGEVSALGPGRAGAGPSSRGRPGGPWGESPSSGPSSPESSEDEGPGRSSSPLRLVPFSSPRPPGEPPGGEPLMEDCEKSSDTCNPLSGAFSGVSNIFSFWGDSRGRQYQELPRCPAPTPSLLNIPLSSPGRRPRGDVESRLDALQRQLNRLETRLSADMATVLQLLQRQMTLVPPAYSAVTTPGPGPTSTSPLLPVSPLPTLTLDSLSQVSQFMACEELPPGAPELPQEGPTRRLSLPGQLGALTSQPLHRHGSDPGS
In the case of Cc1cc(-c2ccccc2)nc2cc(C(=O)N(Cc3ccccc3)Cc3ccccc3)nn12, the “hERG current change (%, negative = inhibition) at 1uM” value is reported as -3.92%.
COCCn1c(=O)c2c(nc3n2CC(C)CN3CCc2ccccc2)n(C)c1=O (stereo not drawn) was tested, and the “hERG current change (%, negative = inhibition) at 1uM” value was -9.39%.
In the case of COC(=O)C(NC(C)=O)(Nc1ccc(Br)cn1)C(F)(F)F (stereo not drawn), the “hERG current change (%, negative = inhibition) at 1uM” value is reported as 6.68%.
With COc1ccccc1NC(=O)CN1CCN(CC(=O)Nc2ccc(C)c(F)c2)CC1 the “hERG current change (%, negative = inhibition) at 1uM” value was -49.1%.
CN(Cc1ccc(OC(F)F)cc1)C(=O)c1ccc(S(=O)(=O)N(C)c2ccccc2)cc1 was tested, and the “hERG current change (%, negative = inhibition) at 1uM” value was -19.2%.
For COc1ccc2c(CCNC(=O)c3ccc([N+](=O)[O-])cc3)c[nH]c2c1, the “hERG current change (%, negative = inhibition) at 1uM” value was 12.8%.
With CN1CCN(c2nc(-c3ccc(Cl)c(Cl)c3)nc3ccccc23)CC1 the “hERG current change (%, negative = inhibition) at 1uM” value was 9.87%.
For Cc1nnc(NC(=O)CSc2nnc(CC(=O)Nc3ccccc3C)n2C)s1, the “hERG current change (%, negative = inhibition) at 1uM” value was 17.4%.
For COc1cccc(NC(=O)CN(C)C(=O)c2ccccc2Sc2ccccc2C#N)c1, the “hERG current change (%, negative = inhibition) at 1uM” value was 8.02%.
For CC(N=C1NS(=O)(=O)c2ccccc21)C(=O)OCC(=O)N(C)C1CCS(=O)(=O)C1 (stereo not drawn), the “hERG current change (%, negative = inhibition) at 1uM” value was -1.85%.
With O=C(NC1CCCCC1)c1ccccc1NC(=O)C1CC(=O)N(c2ccc(Cl)cc2)C1 (stereo not drawn) the “hERG current change (%, negative = inhibition) at 1uM” value was 13.2%.
For COc1ccc(-n2cc(CNC3CCC(O)CC3)c(-c3cccc(F)c3)n2)cc1 (stereo not drawn), the “hERG current change (%, negative = inhibition) at 1uM” value was 4.86%.
In the case of Cl.N=c1n(CCN2CCCCC2)c2ccccc2n1CC(O)c1ccc(Cl)c(Cl)c1 (stereo not drawn), the “hERG current change (%, negative = inhibition) at 1uM” value is reported as -70.4%.
For CCN(CC)CCCN(C(C)=O)c1nc(-c2cc(OC)ccc2OC)cs1.Cl, the “hERG current change (%, negative = inhibition) at 1uM” value was -51%.
Cc1cc(C)n2nc(C(=O)N3CCN(c4ccc([N+](=O)[O-])cc4)CC3)nc2n1 was tested, and the “hERG current change (%, negative = inhibition) at 1uM” value was -77.6%.
For Cc1ccc(OCC(=O)N2CCC3(CC2)CC(=O)c2ccccc2O3)cc1, the “hERG current change (%, negative = inhibition) at 1uM” value was -49%.
In the case of Cl.c1ccc(CNc2nc(N3CCN(Cc4ccccc4)CC3)nc3ccccc23)cc1, the “hERG current change (%, negative = inhibition) at 1uM” value is reported as 10.4%.
In the case of Br.CCCCCCn1c2c(c(=N)c3c1CCC3)CCC2, the “hERG current change (%, negative = inhibition) at 1uM” value is reported as -54%.
With CCN1CCN(c2nc(-c3ccncc3)nc3ccccc23)CC1 the “hERG current change (%, negative = inhibition) at 1uM” value was -75.6%.
For CCSc1nnc(-c2ccc(OC)cc2)o1, the “hERG current change (%, negative = inhibition) at 1uM” value was 3.96%.
CCN(C(=O)CSc1nc(-c2cccs2)nc2ccccc12)C1CCS(=O)(=O)C1 (stereo not drawn) was tested, and the “hERG current change (%, negative = inhibition) at 1uM” value was -78.4%.
In the case of CCOC(=O)C1CCN(S(=O)(=O)c2cc(F)ccc2OC)CC1, the “hERG current change (%, negative = inhibition) at 1uM” value is reported as 8.83%.
In the case of COc1ccc(-c2cc(C3CCN(Cc4cccc(C(F)(F)F)c4)CC3)[nH]n2)cc1, the “hERG current change (%, negative = inhibition) at 1uM” value is reported as -13%.
In the case of CC(C)(C)C(=O)Nc1ccc2oc(-c3cc(F)c(F)cc3Cl)nc2c1, the “hERG current change (%, negative = inhibition) at 1uM” value is reported as 15.8%.
Cl.O=S(=O)(NC1CCN(Cc2ccccc2)CC1)c1ccc2ccccc2c1 was tested, and the “hERG current change (%, negative = inhibition) at 1uM” value was 4.69%.
In the case of COc1ccc(N=C2SC(CC(=O)Nc3ccccc3)C(=O)N2CCN2CCOCC2)cc1 (stereo not drawn), the “hERG current change (%, negative = inhibition) at 1uM” value is reported as 3.66%.
With Cc1cc(C)nc(/N=C(\N)Nc2ccc(OCc3ccccc3)cc2)n1 the “hERG current change (%, negative = inhibition) at 1uM” value was -28.8%.
With S=C1NNC2(NN1)C1CC3CC(C1)CC2C3 the “hERG current change (%, negative = inhibition) at 1uM” value was 12.4%.
O=[N+]([O-])c1ccc(N2CCN(C(=S)Nc3ccc(F)cc3)CC2)cc1 was tested, and the “hERG current change (%, negative = inhibition) at 1uM” value was -23.8%.
For CC(C)Oc1cccc(C(=O)C2CCCN(C3CCOCC3)C2)c1 (stereo not drawn), the “hERG current change (%, negative = inhibition) at 1uM” value was -5.96%.
Cc1c(C(=O)N(C)Cc2ccccc2)oc2ccc(S(=O)(=O)N3CCCC3)cc12 was tested, and the “hERG current change (%, negative = inhibition) at 1uM” value was -0.449%.
In the case of Cc1cc(C(=O)NC2CC(C)(C)Cc3c2cnn3-c2cccc(F)c2)n(C)n1 (stereo not drawn), the “hERG current change (%, negative = inhibition) at 1uM” value is reported as 3.12%.
With CC1CCC(C(C)C)C(OC(=O)COC(=O)c2ccccc2N)C1 (stereo not drawn) the “hERG current change (%, negative = inhibition) at 1uM” value was 4.58%.
C/C=C/c1ccc(OCCNCc2ccccc2)c(OC)c1.O=C(O)C(=O)O was tested, and the “hERG current change (%, negative = inhibition) at 1uM” value was 4.38%.
CCc1nc2c(nnn2Cc2ccc(F)cc2)c(=O)[nH]1 was tested, and the “hERG current change (%, negative = inhibition) at 1uM” value was 1.79%.
With CCN(Cc1ccc(O)cc1)CC1CCCN(CCc2cccc(F)c2)C1 (stereo not drawn) the “hERG current change (%, negative = inhibition) at 1uM” value was -8.8%.
OCCC1CN(Cc2cc3ccccc3o2)CCN1Cc1ccc(F)cc1 (stereo not drawn) was tested, and the “hERG current change (%, negative = inhibition) at 1uM” value was 15.2%.
For CCC(NC(=O)OCc1ccccc1)C(=O)Oc1ccc2ccc(=O)oc2c1 (stereo not drawn), the “hERG current change (%, negative = inhibition) at 1uM” value was 18.8%.
N#Cc1ccc(OCc2cccc(S(=O)(=O)N3CCOCC3)c2)cc1 was tested, and the “hERG current change (%, negative = inhibition) at 1uM” value was -57.3%.
COc1ccccc1CN1C2CCCC1CC(NC(=O)/C=C/c1ccccc1)C2 (stereo not drawn) was tested, and the “hERG current change (%, negative = inhibition) at 1uM” value was -43.8%.
With O=C(c1ccc(O)cc1)c1ccc(Cl)cc1 the “hERG current change (%, negative = inhibition) at 1uM” value was -3.35%.
COc1ccc(C(=O)NC2CC2)cc1OC1CCN(Cc2cnn(C)c2C)CC1 was tested, and the “hERG current change (%, negative = inhibition) at 1uM” value was -2%.
